40 molecules from PubChem BioAssay (Tox21) can be followed below.

Results filed as inconclusive are left out. Where a call stands in place of a potency, no number is given. The source made the active and inactive calls. Calls follow the shape of the full dose curve.

5-hydroxytryptamine receptor 2A (Homo sapiens), sequence (P28223 whole entry, looked up): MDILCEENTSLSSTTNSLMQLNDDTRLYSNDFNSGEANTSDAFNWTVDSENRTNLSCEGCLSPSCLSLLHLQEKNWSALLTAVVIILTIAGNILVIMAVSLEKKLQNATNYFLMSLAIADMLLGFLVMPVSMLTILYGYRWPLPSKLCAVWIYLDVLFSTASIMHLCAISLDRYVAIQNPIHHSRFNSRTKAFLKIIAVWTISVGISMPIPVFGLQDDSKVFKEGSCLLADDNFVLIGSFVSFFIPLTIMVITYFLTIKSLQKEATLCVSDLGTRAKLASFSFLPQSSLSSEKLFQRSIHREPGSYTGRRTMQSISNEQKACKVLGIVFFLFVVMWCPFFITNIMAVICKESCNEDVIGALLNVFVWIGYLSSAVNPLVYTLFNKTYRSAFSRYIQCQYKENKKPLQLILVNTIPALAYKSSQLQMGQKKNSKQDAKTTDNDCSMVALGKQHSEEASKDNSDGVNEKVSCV

The experiment addresses 5-hydroxytryptamine receptor 2A (Homo sapiens) (UniProt P28223). In words: 5-hydroxytryptamine receptor 2A (HTR2A) small molecule antagonists, cell-based qHTS assay (AID 1963586). Also: nearly all actives have a fitted effect of over 45% in size. The settings on record: HTR2A-CHO cells, DOI-induced calcium flux, fluorescence; series mostly up to 61.5 µM. An excerpt:
National Center for Advancing Translational Sciences [NCATS]
Division of Preclinical Innovation [DPI]
U.S. Environmental Protection Agency [EPA]
National Institutes of Environmental Health Sciences [NIEHS]
National Toxicology Program [NTP]
U.S. Food and Drug Administration [FDA]
The HTR2A receptor is a subtype of the 5-HT2 receptor that belongs to the serotonin receptor family and is a G protein-coupled receptor (GPCR). The HTR2A-CHO cell line stably expressing human 5-hydroxytryptamine receptor 2A (HTR2A) can be used for screening antagonists of interactions between 5-HT2 and its ligands. The HTR2A-CHO calcium flux assay is a homogeneous fluorescence-based assay for detecting the intracellular calcium level using FDSS kinetic plate reader system.
Tox21 Assay Protocol Summary:
HTR2A-CHO cells were dispensed at 2000 cells/3uL/well in 1536-well black-clear bottom plates using a Multidrop Dispenser. After the assay plates were incubated at a 37 C/5% CO2 incubator for 18 h, 3 uL of Dye Loading Buffer was transferred to the assay plate by a Flying Reagent Dispenser. The assay plates were incubated at 37 C for 1h. For antagonist mode, 23 nL of compounds dissolved in DMSO, positive controls or DMSO only was transferred to the assay plate by a pin tool. After 5 min incubation at room temperature, 1.5 uL of 4-Iodo-2,5-dimethoxy-alpha-methylbenzeneethanamine hydrochloride (DOI) at 4nM was added to each well. The fluorescence intensity in the plates was measured using FDSS 7000EX kinetic plate reader for 3 min at 1 sec intervals.
A general note: In qHTS, concentration-response curves come from the screen itself.
As for `CC(=O)OC(C)(C)C1CC=C(C)CC1` (stereo not given), the Potency entry is “inactive”.
As to `C/C=C/C=C/C(=O)O`, the Potency result was “inactive”.
As for `C[C@]12C[C@H](O)[C@H]3[C@@H](CCC4=CC(=O)CC[C@@]43C)[C@@H]1CC[C@@H]2C(=O)CO`, the Potency result was “inactive”.
For the molecule `O=c1n(CC2CO2)c(=O)n(CC2CO2)c(=O)n1CC1CO1` (stereo not given), the Potency entry was “inactive”.
The same measure for `CCN(CC)C(=O)c1cccc(C)c1`: “inactive”; for `CCO[Si](CCCN)(OCC)OCC`: “inactive”; for `CC(C)CC(=O)CC(C)CC(C)C` (stereo not given): “inactive”.
The entry for `CCCCCCCC(=O)OCC(COC(=O)CCCCCCC)OC(=O)CCCCCCC` is “inactive”; for `CCC(=O)/C=C/C1C(C)=CCCC1(C)C` (stereo not given) it is “inactive”; for `Nc1ccc(C(=O)O)cc1` it is “inactive”.
For the molecule `O=c1c(O)c(-c2ccc(O)c(O)c2)oc2cc(O)cc(O)c12`, the Potency result is “inactive”.
The entry for `Cn1c([N+](=O)[O-])cnc1COC(N)=O` is “inactive”; for `O=[N+]([O-])c1cc(C(F)(F)F)ccc1Cl` it is “inactive”; for `Cc1occc(=O)c1O` it is “inactive”.
The entry for `ClC/C=C/CCl` is “inactive”.
Consider `CCCCCCCCCCCCCO`, for which the Potency entry is “inactive”.
Regarding `Cc1cc(=O)oc2cc(O)ccc12`, the Potency entry was “inactive”.
Consider `C=CC(C)CCCC(C)(C)O` (stereo not given), for which the Potency entry is “inactive”.
As to `O=C1OC2(c3ccccc31)c1cc(I)c(O)c(I)c1Oc1c2cc(I)c(O)c1I`, the Potency entry was “inactive”.
With `CCCCNC(N)=O`, the Potency result is “inactive”.
Take `Cc1cc(C(C)(C)C)c(O)c(C(C)(C)C)c1`: the Potency result is “inactive”.
`O=C(O)CCCC(=O)O`: the Potency entry was “inactive”.
The same measure for `C=C(C)OC(C)=O`: “inactive”; for `NCCS(=O)(=O)O`: “inactive”; for `COc1ccc(C(=O)c2ccccc2)c(O)c1`: “inactive”.
The entry for `O=S(=O)(O)c1ccc(O)cc1` is “inactive”.
The same measure for `OCc1cccc(Oc2ccccc2)c1`: “inactive”; for `CC(=O)OCc1ccc2c(c1)OCO2`: “inactive”; for `NC(=O)NC1NC(=O)NC1=O` (stereo not given): “inactive”.
In the case of `CC(=O)CC/C=C(\C)CCC=C(C)C`, the Potency result is “inactive”.
Turning to `F[B-](F)(F)F`, the Potency result is “inactive”.
In the case of `OCCOCCOCCOCCO`, the Potency result was “inactive”.
The entry for `COCCOCCOC` is “inactive”.
The entry for `C[Si]1(C)O[Si](C)(C)O[Si](C)(C)O[Si](C)(C)O1` is “inactive”; for `CCCC(C)=O` it is “inactive”.
In the case of `Nc1ccn([C@H]2CC[C@@H](CO)O2)c(=O)n1`, the Potency result was “inactive”.
Turning to `CCCCCC(N)=O`, the Potency result was “inactive”.
With `C=CCc1ccc(OC)c(OC)c1`, the Potency result was “inactive”.
The entry for `CC(=O)OC/C=C(\C)CCC=C(C)C` is “inactive”; for `Cc1ccc([N+](=O)[O-])cc1N` it is “inactive”.
